Screens as filed in PubChem.
ELG1 DNA repair – qHTS screen for small molecules that inhibit ELG1-dependent DNA repair in human embryonic kidney (HEK293T) cells expressing luciferase-tagged ELG1. actives 2.3% (n = 330,000). Potency, µM (series often up to 46.1 µM), for the others: at the highest dose activity change, negative = inhibition, hits mostly inhibitors. HEK293T ELG1-luciferase reporter, luminescence, 16 h; DNA damage induced by 5-fluorouridine; also: % is scaled to controls: 0 for no effect and ±100 for the full control effect; nearly all actives have a fitted effect of over 55% in size
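Reporter activity after DNA damage by 5-fluorouridine is monitored. Compound-treated cells incubate 16 hr at 37 °C, then ONE-Glo is added for 30 min before luminescence reading.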
NPC1 prom act – qHTS Assay for NPC1 Promoter Activators; Huh7 NPC1 promoter luciferase reporter, 24 h; Potency, µM (titrated, usually from 9.22 µM), for the others: top-dose activation, usual class: activators; actives 2.4% (n = 320,000); AID 485313, 2010; also: % of control where 0% means no effect; nearly all actives have a fitted effect of over 60% in size
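Stably transfected Huh7 (NPC1 promoter→luciferase), 1500 cells/well in Opti-MEM + 10% FBS, 2 h settle, then compound 24 h at 37 °C. Luminescence after 10 min with Amplite reagent.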
SMN2 splice enh – qHTS Assay for Enhancers of SMN2 Splice Variant Expression; HEK293 SMN2-luciferase splicing reporter, luminescence, 30-36 h; Potency, µM (titrated, usually from 46.1 µM), inactives show at the highest dose activity change, positive = activation, actives largely listed as activators; actives 2.8% (n = 210,000); AID 1458, 2008; also: % of control where 0% means no effect; nearly all actives have a fitted effect of over 55% in size
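HEK293 cells carry an SMN2 […]–luciferase reporter in which exon 7 inclusion puts luciferase in frame. Cells were plated 10-12 h before compound addition, then incubated 30-36 h at 37C. ONE-Glo luminescence was read; sodium butyrate at 4.5 mM final served as control.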
ELG1 genotox – qHTS screen for small molecules that induce genotoxicity in human embryonic kidney (HEK293T) cells expressing luciferase-tagged ELG1; HEK293T ELG1-luciferase reporter, luminescence, 16 h; Potency, µM (top dose mostly 46 µM), for inactives: at the highest dose activity change, positive = activation, actives largely listed as activators; actives 1.3% (n = 330,000); AID 504466, 2011; also: % of control where 0% means no effect; nearly all actives have a fitted effect of over 60% in size
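HEK293T cells expressing luciferase-tagged ELG1 were exposed to compound or DMSO vehicle for 16 hr at 37 °C and 5% CO2. Luciferase activity was then measured with ONE-Glo after 30 min at room temperature.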
Rab9 promoter act – qHTS Assay for Rab9 Promoter Activators; actives 2.8% (n = 320,000); Potency, µM (doses to about 9.22 µM), for the others: at the highest dose activation, negative = inhibition, actives largely listed as activators; AID 485297, 2010; Huh7 Rab9 promoter-luciferase reporter, luminescence, 24 h; also: % of control where 0% means no effect; nearly all actives have a fitted effect of over 60% in size
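Cell-based reporter: Huh7 stable for Rab9 promoter-driven luciferase, plated in reduced-serum medium with 10% FBS at 1500 cells/well, compound-treated 24 h at 37 °C, luminescence read after 10 min reagent.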
FLuc modulator – qHTS profiling assay for firefly luciferase inhibitor/activator using purifed enzyme and Km concentrations of substrates (counterscreen for miR-21 project); actives 6.9% (n = 360,000); AID 588342, 2011; purified FLuc, Km substrates, luminescence inhibition; Potency, µM (doses to about 57.5 µM), for the others: top-dose activity change, negative = inhibition, hits mostly inhibitors;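 also: plate controls were vehicle for no effect and reference inhibitor for full effect; nearly all actives have a fitted effect of over 55% in size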
Target sequence (P08659 whole entry, looked up): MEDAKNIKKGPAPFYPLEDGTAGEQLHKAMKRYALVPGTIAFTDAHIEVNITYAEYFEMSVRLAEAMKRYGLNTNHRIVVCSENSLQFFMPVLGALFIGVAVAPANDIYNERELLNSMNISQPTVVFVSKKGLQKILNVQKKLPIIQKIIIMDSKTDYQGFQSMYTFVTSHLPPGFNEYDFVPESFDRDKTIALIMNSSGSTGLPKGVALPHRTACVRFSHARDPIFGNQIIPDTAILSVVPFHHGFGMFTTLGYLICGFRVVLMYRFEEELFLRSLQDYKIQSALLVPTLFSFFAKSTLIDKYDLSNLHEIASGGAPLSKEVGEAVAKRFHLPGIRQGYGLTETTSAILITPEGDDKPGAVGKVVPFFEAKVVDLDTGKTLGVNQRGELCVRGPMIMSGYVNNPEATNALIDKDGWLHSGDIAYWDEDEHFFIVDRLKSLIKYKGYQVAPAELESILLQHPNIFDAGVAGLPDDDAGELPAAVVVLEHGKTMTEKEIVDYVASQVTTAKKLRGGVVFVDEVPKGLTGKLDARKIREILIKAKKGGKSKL
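Purified P. pyralis luciferase (10nM final) with 10uM D-luciferin and 10uM ATP (Km levels) in 50mM Tris acetate pH 7.5, 10mM Mg acetate, 0.01% Tween-20, 0.05% BSA; qHTS 6-point titration, ~60 µM downward; luminescence read.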
* marks the source's active call; other numbers are inactive results; u = inconclusive; x = not tested or not shown; [ ] = remark or other dose. Rows were chosen to be rich in hits. Some 9.2% of all compounds tested hit in one or more screens of this group. Calls follow the shape of the dose curve; as a rule, active = well fitted curve in the direction sought with a large enough effect; inconclusive = small, poorly fitted or top-dose-only effect, or another doubt; inactive = no such curve, though single readings can be large; an effect the other way counts as inactive or inconclusive. Potency is read from the fitted curve at half-maximal effect.

SMILES | ELG1 DNA repair | NPC1 prom act | SMN2 splice enh | ELG1 genotox | Rab9 promoter act | FLuc modulator
CCc1nc2ccccc2n1Cc1ccccc1F | 1% | -5% | 8% | -6% | -14% | -2%
Cc1cccc(-c2cc3nc(-c4ccccc4)cc(=O)n3[nH]2)c1 | u | 2µM* | x | u | 2.8µM* | 7.6µM*
Cc1ccc(C)c(NC(=S)NNC(=O)c2csc3c2CCCC3)c1 | -10% | 1% | -11% | -2% | 3% | -3%
O=C(O)Cc1ccc(NC(=O)c2ccc(NC(=O)C3CC3)cc2)cc1 | 1% | -2% | x | 0% | 19% | 17µM*
Cc1cccc(C)c1NC(=O)CN(C)C(=O)c1cccc(S(=O)(=O)N2CCN(c3ccc(F)cc3)CC2)c1 | -21% | -14% | x | -6% | -21% | 2%
CCn1c(O)c(/C=N/N=C/c2ccccc2)c2ccc(C3=NNC(=O)CC3)cc21 | 26µM* | -3% | -10% | -2% | 0% | -18%
COc1ccc(CCNC(=O)C2CCN(Cc3nc(-c4ccc(OC)c(OC)c4)oc3C)CC2)cc1OC | x | x | 10% | x | x | -1%
COc1cccc(/C=C2\CCC(C3CCCC3)C2=O)c1 (stereo not drawn) | u | u | x | u | u | 1.7µM*
C(=N\n1cnc2ccccc21)/c1cccnc1 | u | 10% | -41% | 17% | 16% | u
COc1cccc(/C=N/n2cnc3ccccc32)c1OC | u | 2.5µM* | u | 2.6µM* | 2.2µM* | 4.8µM*
CC1CCc2c(sc3nc(CSc4nnnn4C)[nH]c(=O)c23)C1 (stereo not drawn) | 16% | 4% | x | 7% | 3% | u
CC1=CC2=NC(=O)/C(=C\c3cc(C)n(-c4cccc(Cl)c4)c3C)C(=N)N2O1 | u | 1% | -22% | 5% | 1% | u
CCC(=O)NCCc1nc2cc(NC(=O)COc3ccccc3)ccc2n1C | u | u | x | 19% | u | u
CN=C1S/C(=C\c2ccc(O)c(Br)c2)C(=O)N1C | u | -12% | x | 17% | -5%[1.84 µM] | 15µM*
Cc1cc(C(=O)OCC(=O)N2CCCC2)c2ccccc2n1 | 9% | 0% | 23% | 2% | 8% | 2%
O=C(/C=C/c1c(F)cccc1Cl)N1CCc2ccccc2C1 | u | 21% | x | 8% | 18% | 17µM*
CC(C)(C)OC(=O)NCCCCCNC(=O)c1nc[nH]c1C(=O)NCc1ccc(CNC(=O)OC(C)(C)C)cc1 | 6.5µM* | x | x | -7% | x | x
Cc1ccc(C)c(NC(=O)Cc2coc3cc(C)cc(C)c23)c1 | x | x | -2% | x | x | -4%
O=C(C1CCC(Cn2c(=O)c3sccc3n(Cc3ccccc3)c2=O)CC1)N1CCCCC1 (stereo not drawn) | x | x | x | x | x | -9%
O=C(CSc1n[nH]c(-c2ccccc2Cl)n1)NCc1cccc(C(=O)O)c1 | -6% | -4% | x | -1% | 0% | u
Cc1n[nH]c(=S)n1/N=C/c1ccc(OCc2ccc(Cl)cc2Cl)cc1 | u | 19% | u | 13% | 10% | u
Cc1ccc(C)c2c(N)c3c(nc12)CCCCC3 (tested in a mixture with another compound) | 2% | 0% | -4% | -7% | -5% | 3%
C=CCNC(=O)c1ccccc1NC(=O)Nc1ccccc1 | 1% | 7% | 19% | 6% | 18% | 19µM*
Cc1cccc(-c2noc(CCc3ccccc3)n2)c1 | u | u | 24% | u | 2.8µM* | 12µM*
CC1CCN(C(=O)COC(=O)c2ccc(Br)o2)CC1 | u | 3% | -3% | u | 4% | 24µM*
COc1ccccc1OCCNC(=O)c1cccc(S(=O)(=O)N2CCN(C)CC2)c1 | 11% | -4% | x | 12% | 1% | 13µM*
O=C(Nc1nc(-c2cccs2)cs1)c1ccc(Cl)s1 | u | 25% | -94% | u | 23% | 13µM*
CC(C)=CCC/C(C)=C/CNC(=O)C[C@H]1C[C@H](C(=O)N(C(C)C)C(C)C)[C@@]2(C)c3[nH]c4cc(CCC(=O)N(C)C)ccc4c3CCN2C1=O | u | x | x | 0% | x | x
